Experiment [1] has as its target Serine/threonine-protein kinase PLK3 (Homo sapiens) (UniProt Q9H4B4). As to conditions: at 1 µM; call rule not given here.
For experiment [2] the target is unchanged. The following applies: at 10 µM.
The target in experiment [3] is T1, cAMP-dependent protein kinase catalytic subunit PRKX (Homo sapiens) (UniProt P51817).
T1 sequence (whole entry): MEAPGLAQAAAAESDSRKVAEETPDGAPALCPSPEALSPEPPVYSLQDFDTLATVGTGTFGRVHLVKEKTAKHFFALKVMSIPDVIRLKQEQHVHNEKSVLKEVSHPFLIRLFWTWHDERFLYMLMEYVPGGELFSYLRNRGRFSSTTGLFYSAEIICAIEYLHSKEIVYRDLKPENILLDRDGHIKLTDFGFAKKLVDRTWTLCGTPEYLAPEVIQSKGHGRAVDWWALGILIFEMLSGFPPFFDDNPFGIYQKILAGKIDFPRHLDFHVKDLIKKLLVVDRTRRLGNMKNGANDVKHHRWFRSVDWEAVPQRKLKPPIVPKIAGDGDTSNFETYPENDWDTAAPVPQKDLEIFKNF
The following applies: at 10 µM.

Experiment [4] has as its target Protein-tyrosine kinase 2-beta (Homo sapiens) (UniProt Q14289). As to conditions: at 1 µM.
Experiment [5] has the same target. As to conditions: at 10 µM.
The target of experiment [6] is Receptor-interacting serine/threonine-protein kinase 2 (Homo sapiens) (UniProt O43353). As to conditions: at 1 µM.
The target is the same in experiment [7]. The following applies: at 10 µM.
The target in experiment [8] is Rho-associated protein kinase 1 (Homo sapiens) (UniProt Q13464). As to conditions: at 1 µM.
The target is the same in experiment [9]. As to conditions: at 10 µM.
Experiment [10] concerns the target T1, cAMP-dependent protein kinase catalytic subunit PRKX (Homo sapiens). The following applies: at 1 µM.

Chain of Protein-tyrosine kinase 2-beta (Homo sapiens) (Q14289 whole entry, looked up): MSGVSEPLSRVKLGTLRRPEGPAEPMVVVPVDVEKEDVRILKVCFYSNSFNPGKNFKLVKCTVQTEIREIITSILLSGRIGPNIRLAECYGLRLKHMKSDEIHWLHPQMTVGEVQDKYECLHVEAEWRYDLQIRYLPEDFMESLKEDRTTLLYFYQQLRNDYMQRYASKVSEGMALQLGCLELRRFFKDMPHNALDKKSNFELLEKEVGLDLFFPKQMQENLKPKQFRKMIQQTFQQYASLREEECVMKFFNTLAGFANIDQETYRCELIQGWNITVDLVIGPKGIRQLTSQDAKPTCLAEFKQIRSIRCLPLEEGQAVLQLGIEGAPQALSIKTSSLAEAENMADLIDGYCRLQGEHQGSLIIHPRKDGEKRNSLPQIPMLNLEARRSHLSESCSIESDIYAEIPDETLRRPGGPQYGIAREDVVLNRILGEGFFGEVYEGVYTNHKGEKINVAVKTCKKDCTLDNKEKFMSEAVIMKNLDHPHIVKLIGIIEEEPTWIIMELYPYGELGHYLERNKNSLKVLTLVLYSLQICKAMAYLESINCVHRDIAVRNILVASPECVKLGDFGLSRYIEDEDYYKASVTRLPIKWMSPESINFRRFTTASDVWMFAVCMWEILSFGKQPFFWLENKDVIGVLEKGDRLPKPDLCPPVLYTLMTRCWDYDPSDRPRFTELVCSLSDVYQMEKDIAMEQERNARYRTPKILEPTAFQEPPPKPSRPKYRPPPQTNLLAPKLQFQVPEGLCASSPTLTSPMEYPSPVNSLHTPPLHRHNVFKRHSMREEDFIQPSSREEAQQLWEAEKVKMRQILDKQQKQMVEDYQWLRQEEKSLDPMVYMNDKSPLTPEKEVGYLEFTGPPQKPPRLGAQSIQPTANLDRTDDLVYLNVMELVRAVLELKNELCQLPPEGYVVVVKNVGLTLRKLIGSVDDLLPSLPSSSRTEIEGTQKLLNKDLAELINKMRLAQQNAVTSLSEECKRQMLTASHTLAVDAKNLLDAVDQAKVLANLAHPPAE
Chain of Serine/threonine-protein kinase PLK3 (Homo sapiens) (Q9H4B4 whole entry, looked up): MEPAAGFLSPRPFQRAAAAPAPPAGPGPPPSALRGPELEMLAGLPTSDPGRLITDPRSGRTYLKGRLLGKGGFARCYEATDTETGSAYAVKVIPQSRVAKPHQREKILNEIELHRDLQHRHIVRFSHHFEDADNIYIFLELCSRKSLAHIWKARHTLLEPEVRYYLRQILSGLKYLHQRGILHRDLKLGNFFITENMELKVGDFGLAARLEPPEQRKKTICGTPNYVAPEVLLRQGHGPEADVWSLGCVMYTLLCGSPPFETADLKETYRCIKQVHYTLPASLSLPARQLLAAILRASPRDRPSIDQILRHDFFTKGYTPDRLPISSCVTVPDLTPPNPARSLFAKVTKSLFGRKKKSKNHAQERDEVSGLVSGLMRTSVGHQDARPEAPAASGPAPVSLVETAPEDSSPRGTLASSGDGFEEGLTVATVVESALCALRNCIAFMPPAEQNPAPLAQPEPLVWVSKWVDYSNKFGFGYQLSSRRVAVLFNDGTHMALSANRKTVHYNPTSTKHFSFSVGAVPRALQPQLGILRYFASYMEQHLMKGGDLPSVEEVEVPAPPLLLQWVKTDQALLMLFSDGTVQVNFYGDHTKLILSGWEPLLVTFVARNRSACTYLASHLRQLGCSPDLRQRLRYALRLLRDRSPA
Chain of Receptor-interacting serine/threonine-protein kinase 2 (Homo sapiens) (O43353 whole entry): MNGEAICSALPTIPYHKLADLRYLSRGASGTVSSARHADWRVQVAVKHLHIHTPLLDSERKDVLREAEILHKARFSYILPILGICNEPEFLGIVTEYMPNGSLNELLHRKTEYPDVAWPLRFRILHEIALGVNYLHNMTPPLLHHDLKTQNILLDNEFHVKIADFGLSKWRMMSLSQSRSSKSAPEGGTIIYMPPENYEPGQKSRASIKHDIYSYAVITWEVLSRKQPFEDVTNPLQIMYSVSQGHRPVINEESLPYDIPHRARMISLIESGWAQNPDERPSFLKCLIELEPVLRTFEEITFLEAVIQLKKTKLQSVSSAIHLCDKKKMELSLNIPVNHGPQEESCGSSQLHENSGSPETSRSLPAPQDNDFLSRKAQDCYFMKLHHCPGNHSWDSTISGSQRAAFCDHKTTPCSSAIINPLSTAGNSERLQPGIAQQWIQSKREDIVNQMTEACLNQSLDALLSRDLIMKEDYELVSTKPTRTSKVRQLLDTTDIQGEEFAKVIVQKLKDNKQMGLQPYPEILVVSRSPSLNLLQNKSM
Chain of Rho-associated protein kinase 1 (Homo sapiens) (Q13464 2-1354 limits assumed): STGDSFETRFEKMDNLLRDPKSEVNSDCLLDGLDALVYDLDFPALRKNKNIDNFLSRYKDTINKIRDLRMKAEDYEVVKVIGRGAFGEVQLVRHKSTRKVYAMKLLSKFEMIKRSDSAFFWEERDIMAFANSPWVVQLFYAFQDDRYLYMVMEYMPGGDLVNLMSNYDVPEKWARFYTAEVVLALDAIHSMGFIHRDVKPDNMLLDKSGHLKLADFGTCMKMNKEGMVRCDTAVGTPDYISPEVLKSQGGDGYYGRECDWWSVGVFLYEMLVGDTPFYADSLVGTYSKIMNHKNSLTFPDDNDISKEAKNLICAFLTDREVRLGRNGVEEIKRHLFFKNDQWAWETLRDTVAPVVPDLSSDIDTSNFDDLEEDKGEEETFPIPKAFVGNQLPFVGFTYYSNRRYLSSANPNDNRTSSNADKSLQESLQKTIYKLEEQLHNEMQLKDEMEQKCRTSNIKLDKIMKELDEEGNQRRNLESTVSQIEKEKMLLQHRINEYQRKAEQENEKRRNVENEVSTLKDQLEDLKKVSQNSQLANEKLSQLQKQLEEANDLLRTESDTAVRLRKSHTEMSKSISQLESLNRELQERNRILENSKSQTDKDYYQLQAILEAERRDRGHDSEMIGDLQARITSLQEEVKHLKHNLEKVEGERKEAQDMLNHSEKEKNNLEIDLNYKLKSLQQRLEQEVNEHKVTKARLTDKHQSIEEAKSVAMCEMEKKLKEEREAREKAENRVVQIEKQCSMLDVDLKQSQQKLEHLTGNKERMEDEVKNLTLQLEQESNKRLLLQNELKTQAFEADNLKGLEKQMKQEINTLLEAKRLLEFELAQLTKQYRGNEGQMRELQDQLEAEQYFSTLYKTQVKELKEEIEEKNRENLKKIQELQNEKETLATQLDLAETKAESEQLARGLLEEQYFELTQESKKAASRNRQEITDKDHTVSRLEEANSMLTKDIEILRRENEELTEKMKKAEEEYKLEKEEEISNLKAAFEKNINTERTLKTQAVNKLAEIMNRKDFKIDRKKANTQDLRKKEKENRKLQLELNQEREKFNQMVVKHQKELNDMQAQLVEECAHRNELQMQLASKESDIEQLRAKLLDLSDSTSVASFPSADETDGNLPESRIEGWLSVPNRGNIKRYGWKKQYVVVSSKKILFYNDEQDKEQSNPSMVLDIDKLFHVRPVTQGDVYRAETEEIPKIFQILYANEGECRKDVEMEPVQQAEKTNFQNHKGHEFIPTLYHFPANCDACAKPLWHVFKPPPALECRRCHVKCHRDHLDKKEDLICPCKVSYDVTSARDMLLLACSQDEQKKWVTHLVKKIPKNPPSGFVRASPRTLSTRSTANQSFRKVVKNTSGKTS

The term residual activity denotes the signal under treatment as a percentage of the control signal. For `Nc1ncnc2[nH]nc(Nc3ccc(F)cc3)c12`, the residual activity in experiment [1] was 103% (inactive); in [2] it was 94%; in experiment [3], 21%; in [4] it was 101%; in experiment [5], 79%; in experiment [6], 46%. The residual activity came out at 21% in [7], 128% in [8] and 101% in experiment [9].
Regarding `CCOC(=O)c1c(C)[nH]c(/C=C2\C(=O)Nc3ccccc32)c1C`, the residual activity in [1] is 86% (inactive); in experiment [2], 88%; in experiment [4], 80%; in [5], 45%; in experiment [6], 96%; in experiment [7] it was 99%.
As for `O=C(NC(NC(=S)Nc1ccc(F)c([N+](=O)[O-])c1)C(Cl)(Cl)Cl)C(c1ccccc1)c1ccccc1` (configuration not stated), the residual activity is 100% (inactive) in experiment [1]; 98% in [2]; 82% in experiment [10]; 52% in experiment [3]; 92% in experiment [6]; 92% in experiment [7].
For `CC(C)(C)n1nc(Cc2cccc3ccccc23)c2c(N)ncnc21`, the residual activity in experiment [1] was 94% (inactive); in [2], 97%; in [10], 98%; in experiment [3], 75%; in experiment [4], 89%; in [5], 29%. For the same compound, the residual activity in [6] was 27%; in experiment [7], 17%; in experiment [8], 114%; in [9], 125%.
`NC(=O)Nc1sc(-c2ccc(F)cc2)cc1C(N)=O`: the residual activity in experiment [1] is 88% (inactive); in experiment [2], 81%; in experiment [10], 85%; in [3], 55%; in experiment [4], 56%; in [5] it was 10%. In addition, the residual activity in experiment [6] is 67%; in experiment [7] it was 29%; in experiment [9] it was 101%.
With `O=C(O)/C=C/c1cc(Br)c(Br)c(Br)c1Br`, the residual activity in experiment [1] was 60% (inactive); in experiment [2], -9%; in [10], 68%; in experiment [3], 76%; in [6], 100%; in [7] it was 83%. Besides, the residual activity in experiment [9] amounted to 98%.
Turning to `O=C1Cc2c([nH]c3ccc([N+](=O)[O-])cc23)-c2ccccc2N1`, the residual activity in [1] was 107% (inactive); in [10], 81%; in [3] it was 53%; in experiment [4], 45%; in experiment [5], 38%; in experiment [6], 53%. For the same compound, the residual activity in [7] turned out to be 23%; in experiment [8] it was 107%.
Take `CSc1nc(-c2ccc(F)cc2)c(-c2ccnc(NC(C)c3ccccc3)c2)[nH]1` (configuration not stated): the residual activity in [1] was 91% (inactive); in [2], 90%; in experiment [10] it was 87%; in experiment [3], 58%; in experiment [5], 85%; in experiment [6] it was 75%. Also, the residual activity stood at 30% in [7] and 96% in experiment [9].
Regarding `Nc1ncnc2c1cnn2-c1ccccc1`, the residual activity in [1] is 93% (inactive); in experiment [2], 95%; in experiment [10] it was 94%; in experiment [3], 91%; in experiment [5], 97%; in experiment [6] it was 93%. In experiment [7], the residual activity amounted to 67%.
As to `Nc1n[nH]c2nc3ccccc3nc12`, the residual activity is 89% (inactive) in experiment [1]; 83% in [2]; 118% in experiment [10]; 84% in [3]; 92% in [5]; 94% in experiment [6].
In the case of `COc1cc2nccc(Oc3ccc(NC(=S)NC(=O)c4ccccc4C)cc3)c2cc1OC`, the residual activity was 80% (inactive) in experiment [1]; 89% in [2]; 68% in experiment [10]; 52% in experiment [3]; 82% in experiment [4]; 60% in experiment [5]. Besides, the residual activity in experiment [6] was 51%; in [7] it was 34%.
For `COc1ccc(Cl)cc1NC(=O)Nc1cc(C)nc2ccccc12`, the residual activity in experiment [1] was 96% (inactive); in experiment [2], 93%; in [3] it was 55%; in experiment [5], 85%; in experiment [6], 99%; in experiment [7], 93%.
In the case of `Cc1cc(C)c(/C=C2\C(=O)Nc3ccccc32)[nH]1`, the residual activity in experiment [1] is 102% (inactive).
Turning to `O=C1NC(=O)c2c1c1c3ccccc3[nH]c1n1cncc21`, the residual activity in experiment [1] was 55% (inactive); in experiment [2] it was 31%; in experiment [10], 80%; in experiment [3], 75%; in [4] it was 32%; in experiment [5] it was 19%. Besides, the residual activity in [6] is 79%; in experiment [7], 72%; in experiment [9], 96%.
With `O=c1cc(N2CCNCC2)oc2c(-c3ccccc3)cccc12`, the residual activity in experiment [1] is 100% (inactive); in experiment [2], 95%; in experiment [10], 93%; in experiment [3], 87%; in experiment [5] it was 96%; in experiment [6] it was 97%. Also, the residual activity in experiment [7] worked out at 82%.
For `Fc1ccc(-c2nc3n(c2-c2ccncc2)CCS3)cc1`, the residual activity was 100% (inactive) in experiment [1]; 95% in [2]; 92% in [10]; 92% in experiment [3]; 65% in experiment [6]; 24% in [7]. The residual activity in [8] was determined as 123%.
For `CCCCc1c(-c2ccc(O)cc2)[nH]c2nccnc12`, the residual activity in experiment [1] is 100% (inactive); in experiment [2] it was 100%; in [10] it was 93%; in experiment [3], 100%; in [4], 54%; in [5], 26%. Further, the residual activity stood at 38% in [6] and 30% in [7].
With `O=c1cc(N2CCOCC2)oc2c1ccc1ccccc12`, the residual activity was 99% (inactive) in experiment [1]; 68% in experiment [2]; 97% in experiment [10]; 96% in experiment [3]; 130% in experiment [4]; 100% in experiment [5]. Further, the residual activity in experiment [6] is 86%; in experiment [7], 83%.
For `COc1ccc(-c2cnc3c(-c4ccsc4)cnn3c2)cc1`, the residual activity in experiment [1] was 87% (inactive); in experiment [2], 97%; in [10], 81%; in experiment [3], 93%; in [4], 136%; in [5], 94%. In addition, the residual activity came out at 99% in experiment [6] and 92% in [7].
Take `Cn1sc(=O)n(Cc2ccccc2)c1=O`: the residual activity in experiment [2] was determined as 89%; in experiment [10], 76%; in experiment [3], 87%; in experiment [6], 92%; in experiment [7], 86%.
Consider `O=C1C(Cl)=C(N2C(=O)CCC2=O)C(=O)c2ccccc21`, for which the residual activity was 96% (inactive) in experiment [1]; 93% in [2]; 93% in experiment [10]; 92% in experiment [3]; 91% in experiment [4]; 92% in experiment [6]. Moreover, the results for the residual activity in experiment [7] and in [9] were 95% and 88%, respectively.
Take `CC(C)[C@H](CO)Nc1nc(Nc2cc(N)cc(Cl)c2)c2ncn(C(C)C)c2n1`: the residual activity in experiment [1] is 99% (inactive); in [2], 77%; in experiment [3] it was 88%; in [4] it was 59%; in experiment [5] it was 7%; in experiment [6] it was 85%. For the same compound, the residual activity in experiment [7] stood at 77%; in experiment [9] it was 84%.
Turning to `COc1cc2ncnc(Nc3cccc(Cl)c3)c2cc1OC`, the residual activity was 83% (inactive) in [1]; 122% in experiment [10]; 117% in experiment [4]; 76% in [5]; 26% in experiment [6]; 16% in experiment [7].
Consider `O=C1Cc2c([nH]c3ccc(Br)cc23)-c2ccccc2N1`, for which the residual activity was 95% (inactive) in experiment [1]; 83% in experiment [2]; 89% in experiment [4]; 58% in [5]; 49% in [6]; 22% in experiment [7].
Regarding `CC(C)(C)c1nc2c3ccc(F)cc3c3c(=O)[nH]ccc3c2[nH]1`, the residual activity is 55% (inactive) in experiment [1], 64% in [2], 18% in experiment [6] and 20% in experiment [7].
As for `CC(C)c1nn(-c2c(Cl)cccc2Cl)c2nc(Cc3ccc(OCCO)cc3)[nH]c(=O)c12`, the residual activity in experiment [1] is 103% (inactive); in experiment [2], 96%; in experiment [10], 94%; in [3], 87%; in [4] it was 109%; in experiment [5], 99%. Besides, the residual activity in experiment [6] worked out at 90%; in experiment [7], 83%.
Consider `O=C1Nc2ccc(Cl)cc2/C1=C/c1cc(Cl)c(O)c(Cl)c1`, for which the residual activity was 94% (inactive) in experiment [1]; 95% in experiment [2]; 59% in experiment [10]; 63% in experiment [3]; 96% in experiment [4]; 28% in experiment [5]. Besides, the residual activity in experiment [6] was determined as 32%; in experiment [7] it was 25%; in experiment [9] it was 121%.

These data come from ChEMBL document CHEMBL2218924, “A broad activity screen in support of a chemogenomic map for kinase signalling research and drug discovery” (Biochem J, 2013).
